{"source": "PubChem BioAssay AID485294", "about": "(National Center for Advancing Translational Sciences (NCATS), 2010)", "note": "In all, about 370,000 compounds went through this assay and about 150 (0.041%) were called active. Another 14% or so got no clear call; they are omitted. Only a selection was taken, and actives are over-represented in it overall. Values without a mark were called inactive. Calls come from the whole dose curve; as a rule, active = well fitted inhibition curve with a large enough effect; inconclusive = small, poorly fitted or top-dose-only effect; inactive = flat fitted curve, though single readings scatter. Potency is the fitted concentration of half-maximal effect.", "data": [{"target": "Beta-lactamase (Escherichia coli (strain K12)) (UniProt P00811)", "sequence (P00811 whole entry, looked up)": "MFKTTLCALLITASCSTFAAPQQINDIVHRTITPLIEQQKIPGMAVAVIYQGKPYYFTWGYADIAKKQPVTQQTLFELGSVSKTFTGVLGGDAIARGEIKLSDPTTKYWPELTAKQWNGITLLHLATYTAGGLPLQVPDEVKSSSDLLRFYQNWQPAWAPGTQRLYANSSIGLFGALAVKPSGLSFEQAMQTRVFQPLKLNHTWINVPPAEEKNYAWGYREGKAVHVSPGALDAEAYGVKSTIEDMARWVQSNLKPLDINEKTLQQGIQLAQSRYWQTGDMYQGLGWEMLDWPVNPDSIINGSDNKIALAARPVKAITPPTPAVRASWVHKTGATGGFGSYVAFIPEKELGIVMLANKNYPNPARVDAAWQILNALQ", "assay": "qHTS Inhibitors of AmpC Beta-Lactamase (assay with detergent); note: nearly all actives have a fitted effect of over 25% in size;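 for activity change, negative = inhibition: 0% = no-compound wells and -100% = no-enzyme wells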", "conditions": "AmpC hydrolysis of nitrocefin, absorbance 480 nm, 0.01% Triton; series mostly up to 114 µM; activity change, negative = inhibition: at the top concentration", "procedure": "NIH Molecular Libraries Probe Production Network [MLPCN] NIH Chemical Genomics Center [NCGC] Assay Provider: Professor Brian Shoichet, UCSF Assay Overview: This aggregation profiling approach exploits the sensitivity of aggregate formation to detergent. Inhibition of b-lactamase is measured in the presence and absence of 0.01% Triton X-100. This particular assay had the prescence of 0.01% Triton X-100. See Pubchem assay \"Promiscuous and Specific Inhibitors of AmpC Beta-Lactamase (assay without detergent)\" for related screen. Compounds that inhibit only in the absence of detergent are considered likely promiscuous aggregators. A screen of 1,030 compounds was performed in Brian Shoichet's lab in 96-well format. AmpC activity was measured by following the absorbance at 480 nm. Nitrocefin is a chromogenic substrate: while nitrocefin is yellow (lmax 390 nm), the product of its hydrolysis is red (lmax 486 nm, 17,000 M-1). AmpC beta lactamase was provided by Shoichet Lab, UCSF.\nBuffer: 20 mM phosphate buffer, pH 7.0 Triton X-100: No Detergent screen: 0.0001%, Detergent screen: 0.01%. Reagents/Controls: Buffer in columns 3 and 4 as negative control (no enzyme). 5.3 nM AmpC in columns 1, 2, 5-48. Titration of UCSF compound 9 control (from 10 mM, then 1:2) pin-transferred to column 2. Column 1 is neutral (100% activity). Assay Steps: Six uL of reagents were dispensed to 1536-well Greiner black clear bottom plates. Compounds and controls (23 nL) were transferred via Kalypsys PinTool. The plates were incubated for 15 min at room temperature, and then 2 uL of 800 uM solution of nitrocefin was added to start the reaction. The plates were immediately transferred to and read every 20 seconds for 4 min on ViewLux (Perkin-Elmer) High-throughput CCD imager using 480 nm absorbance protocol. During dispense, reagent bottles were kept submerged into 4 deg C water bath. Keywords: NIH Roadmap, MLSCN, MLI, MLSMR, qHTS, NCGC, AmpC Beta-Lactamase, Aggregation", "units": {"activity change, negative = inhibition": "%"}, "values": [{"smiles": "CCCCN(CC)CCCNC(=O)c1nn(C)c2c1CS(=O)(=O)c1ccccc1-2", "activity change, negative = inhibition": 17.6}, {"smiles": "Cn1cc(C(=O)NCc2ccccc2F)cn1", "activity change, negative = inhibition": -0.872}, {"smiles": "Cc1ccc(C)c(N2CCN(CCCNC(=O)Nc3ccc(Cl)cc3)CC2)c1", "activity change, negative = inhibition": 16.9}, {"smiles": "O=C(CSc1nccn1-c1ccc(F)cc1)Nc1cccc2ccccc12", "activity change, negative = inhibition": 0.247}, {"smiles": "Cc1cccc(N2CCN(C(=O)c3oc(=O)c4ccccc4c3-c3ccccc3)CC2)c1C", "activity change, negative = inhibition": -1.7}, {"smiles": "CCCN(CCC)C(=O)C(Cc1ccccc1)NS(=O)(=O)c1ccc2c(c1)c(=O)n(C)c(=O)n2C", "note": "(centres undefined)", "activity change, negative = inhibition": 4.62}, {"smiles": "O=C(CC(NCc1cccnc1)C(=O)O)Nc1ccc(O)cc1", "note": "(centres undefined)", "activity change, negative = inhibition": 18.5}, {"smiles": "Cc1cc2c(cc1S(=O)(=O)CCC(=O)Nc1ccc(OC(F)(F)F)cc1)OCC(=O)N2", "activity change, negative = inhibition": 24.8}, {"smiles": "CCOC(=O)c1sc(NC(=O)/C=C/c2ccc(C(C)C)cc2)c(C(=O)OCC)c1C", "activity change, negative = inhibition": -0.936}, {"smiles": "CCOC(=O)c1nnn(CC(=O)NC(=O)Nc2ccccc2F)c1C(=O)OCC", "activity change, negative = inhibition": 3.71}, {"smiles": "O=C(Cn1cc(SCc2ccccc2)c2ccccc21)N1CCCCC1", "activity change, negative = inhibition": -4.92}, {"smiles": "O=C1OC(NC(=O)c2ccccc2)C(N2CCOCC2)=C1Cl", "note": "(centres undefined)", "activity change, negative = inhibition": -0.396}, {"smiles": "CSc1nc(=O)c2c(n1C)NC(=O)CC2c1ccccc1OC(C)C", "note": "(centres undefined)", "activity change, negative = inhibition": 5.75}, {"smiles": "COc1ccc2c(Sc3ccc(C)cc3)c(C(=O)NC(C)c3ccccc3)[nH]c2c1", "note": "(centres undefined)", "activity change, negative = inhibition": 1.51}, {"smiles": "Cn1c(C(=O)Nc2cccc(C(F)(F)F)c2)cc2c(=O)n3ccccc3nc21", "activity change, negative = inhibition": -1.95}, {"smiles": "O=C(Nc1ccc(Br)cc1)c1ccc(Br)c(S(=O)(=O)NCc2ccccc2)c1", "activity change, negative = inhibition": -1.49}, {"smiles": "CCn1c(C(=O)Nc2cc(Cl)ccc2C)cc2sc(Cl)cc21", "activity change, negative = inhibition": 16.5}, {"smiles": "Cn1c(=O)nc2n(-c3ccc(Br)cc3)c3cccc(Cl)c3cc-2c1=O", "activity change, negative = inhibition": 3.23}, {"smiles": "COc1ccc(Cn2ccnc2SCC(=O)Nc2ccc3c(c2)OCO3)cc1", "activity change, negative = inhibition": 5.64}, {"smiles": "Cc1cccc(NC(=O)Cn2c(C(F)(F)F)nc3ccccc32)c1C", "activity change, negative = inhibition": 5.01}, {"smiles": "Cc1oc2c(c1C(=O)Nc1ccc(F)c(F)c1)C1=NCCN1C=N2", "activity change, negative = inhibition": 29.2}, {"smiles": "Cc1cc(Nc2cccc(C(F)(F)F)c2)nc2ccc(NC(=O)c3ccc(=O)[nH]c3)cc12", "activity change, negative = inhibition": 1.63}, {"smiles": "CCOc1ccc(NC(=O)CCc2c(C)nn(-c3ccc(N4CCCC4)nn3)c2C)cc1", "activity change, negative = inhibition": -8.16}, {"smiles": "Cc1cc(C)c(NC(=O)c2cc3sc(Cl)cc3n2C)c(C)c1", "Potency": "56.2 µM (active)"}, {"smiles": "C[C@@H](NC(=O)OC(C)(C)C)c1nnc(S(=O)(=O)Cc2ccccc2)o1", "Potency": "8.91 µM (active)"}, {"smiles": "O=C(Nc1ccc2nc(SCCOc3ccccc3)sc2c1)c1ccco1", "activity change, negative = inhibition": 13.9}, {"smiles": "Cc1ccc2nc(-c3ccc(C)c(NC(=O)Cc4ccccc4)c3)oc2c1", "activity change, negative = inhibition": 10.6}, {"smiles": "COc1ccc(-c2nc3nc(C)cc(C)n3c2Nc2c(C)cccc2C)cc1", "activity change, negative = inhibition": 8.99}, {"smiles": "CCOc1ccc(Nc2c(S(=O)(=O)c3ccccc3)cnc3ccccc23)cc1", "activity change, negative = inhibition": 1.55}, {"smiles": "COc1cc(NS(=O)(=O)c2ccc3c(c2)OCC(C(=O)N2CCCC2)O3)cc(OC)c1", "note": "(centres undefined)", "activity change, negative = inhibition": -1.24}, {"smiles": "CCCCOc1ccc(CN2C(=O)C(=O)c3cc(Br)cc(C)c32)cc1OC", "activity change, negative = inhibition": 13.6}, {"smiles": "CCCCN(CC)CCCNC(=O)Cn1ncc2c([nH]c3ccc(C)cc32)c1=O", "activity change, negative = inhibition": 2.61}, {"smiles": "COC(=O)C1=C(Nc2ccc(OC)cc2)C=C(C)C(C(=O)OC)C1c1ccc(C)cc1", "note": "(centres undefined)", "activity change, negative = inhibition": -11.6}, {"smiles": "CCOC(=O)c1c(C)oc2nc(C)nc(N3CCN(c4ccc(OC)cc4)CC3)c12", "activity change, negative = inhibition": 13.8}, {"smiles": "COc1ccc(N2CCN(C(=O)C3CCCN(C(=O)c4cc5sccc5n4C)C3)CC2)cc1", "note": "(centres undefined)", "activity change, negative = inhibition": -0.711}, {"smiles": "Cc1ccc(Cl)cc1NC(=O)CSc1nc2ccccc2nc1Cc1ccccc1", "activity change, negative = inhibition": 21.3}, {"smiles": "CCOc1cc(CNC(=O)c2sc3ncnc(N(C)C4CCCCC4)c3c2C)ccc1OC", "activity change, negative = inhibition": -0.364}, {"smiles": "CCOC(=O)c1ccc(NC(=O)CCS(=O)(=O)c2ccc(C)cc2)cc1", "activity change, negative = inhibition": -5.95}, {"smiles": "Cc1ccc(C(=O)NCCSc2c(C)[nH]c3ccccc23)cc1C", "activity change, negative = inhibition": 9.55}, {"smiles": "CCc1cc2c(cc3c(=O)n(CC(=O)NCCc4ccc(OC)c(OC)c4)ncn32)s1", "activity change, negative = inhibition": 3.6}, {"smiles": "CC1CCN(S(=O)(=O)c2ccc3c(c2)N(CC(=O)NCCc2ccccc2)C(=O)CO3)CC1", "activity change, negative = inhibition": 15.2}, {"smiles": "CCN(C(=O)c1sc2cc(OC)ccc2c1Cl)c1ccccc1", "activity change, negative = inhibition": 1.06}, {"smiles": "CCOC(=O)c1scc(-c2ccc(C)cc2)c1S(=O)(=O)Nc1cc(C)ccc1C", "activity change, negative = inhibition": 19.9}, {"smiles": "Cc1ccc(CNC(=O)CCc2c(C)nn(-c3ccc(N4CCCC4)nn3)c2C)cc1", "activity change, negative = inhibition": 9.01}, {"smiles": "CCN(CC)S(=O)(=O)c1ccc2c(c1)N(CC(=O)NCC(C)c1ccccc1)C(=O)CO2", "note": "(centres undefined)", "activity change, negative = inhibition": 18.7}, {"smiles": "CCOc1ccc(CNC(=O)Cn2cc3c(n2)-c2c(oc(C(=O)N4CCCC4)c2C)CC3)cc1", "activity change, negative = inhibition": -4.37}, {"smiles": "CC(Oc1ccccc1F)C(=O)NN", "note": "(centres undefined)", "Potency": "79.4 µM (active)"}, {"smiles": "CCN(CCCNC(=O)c1ccc(Sc2ccc(C)cc2)c(NC(C)=O)c1)c1cccc(C)c1", "activity change, negative = inhibition": 11}, {"smiles": "Cn1c(=O)sc2cc(NS(=O)(=O)c3ccc(C(C)(C)C)cc3)ccc21", "activity change, negative = inhibition": 23.6}]}]}
